Source: PubChem BioAssay (National Center for Advancing Translational Sciences (NCATS))
Most compounds without a hit are left out; they make up all but 7.5% or so of the library.
HCMV inh: inhibitors of human cytomegalovirus. activity change, negative = inhibition, % at 57.5 µM. HFF cells, HCMV-luciferase reporter, 72 h; stronger effect = lower value. 410,000 compounds, 4.5% hits; in the data active = activity change below about -60%; inconclusive = no clear call, values can overlap the other calls; inactive = above about -39%
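Inhibition of viral replication was scored as loss of reporter luminescence in HFFs infected with HCMV-luciferase (MOI 1 PFU/cell) for 72 h; compounds tested at 2 doses, normalized to buffer and Salinomycin controls.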
Giardia FBPA inh: blocks Giardia fructose-bisphosphate aldolase activity. AID 2451. Potency, µM (top dose mostly 59.6 µM), inactives show top-dose activity, negative = inhibition, actives largely listed as inhibitors. purified Giardia FBPA. 290,000 compounds, 0.71% hits; note: potency is the fitted concentration of half-maximal effect; nearly all actives have a fitted effect of over 55% in size
Target sequence (A8B2U2 whole entry, looked up): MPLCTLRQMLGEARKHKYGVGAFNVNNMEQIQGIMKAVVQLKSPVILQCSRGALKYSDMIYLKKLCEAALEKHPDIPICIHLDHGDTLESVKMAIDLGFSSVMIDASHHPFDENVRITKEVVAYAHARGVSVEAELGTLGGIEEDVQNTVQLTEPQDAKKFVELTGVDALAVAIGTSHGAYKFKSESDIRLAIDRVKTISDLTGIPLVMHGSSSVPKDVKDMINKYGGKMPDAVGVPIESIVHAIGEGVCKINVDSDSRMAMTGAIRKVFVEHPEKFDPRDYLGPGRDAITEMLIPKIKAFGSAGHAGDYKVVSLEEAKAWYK
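Giardia FBPA (40 nM reagent) was preincubated 10 min at RT with compound (up to 57.5 uM final), then substrate plus GAPDH/TPI/NAD/arsenate coupling system with diaphorase/resazurin was added; resorufin fluorescence (525/598 nm) was read after 20 min.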
HCV inh: inhibitors of hepatitis C virus infection; Potency, µM (highest dose often 41.8 µM), for the others: at the highest dose activity change, negative = inhibition, most hits filed as inhibitors; 340,000 compounds, 3.4% hits; Huh7.5.1 HCVcc-Cre infection, luciferase reporter, 44 h; note: potency is the fitted concentration of half-maximal effect
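Antiviral activity was scored by luciferase reporter output from cells infected with HCVcc-Cre (~0.5 moi) in presence of compound, 44 h infection period, cells seeded 1,000/well 4 h prior.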
VACV Venus inh: inhibitors of vaccinia virus (Venus reporter) | Vaccinia virus Venus reporter expression, fluorescence | AID 720580 | 330,000 compounds, 0.46% hits | Potency, µM (highest dose often 36.5 µM), without a hit: at the top dose activity change, negative = inhibition, hits mostly inhibitors; calls by dose curve; tested in A549 cells; note: potency is the fitted concentration of half-maximal effect; nearly all actives have a fitted effect of over 30% in size
FMDV inh: blocks foot and mouth disease virus. FMDV antiviral cell-based qHTS. Potency, µM (top dose mostly 57.9 µM), for the others: at the highest dose activity change, negative = inhibition, hits mostly inhibitors. 410,000 compounds, 1.2% hits. AID 1159524; calls by dose curve; tested in HEK293T cells; note: read-out not given here; potency is the fitted concentration of half-maximal effect; nearly all actives have a fitted effect of over 45% in size
VACV mCherry inh: vaccinia inhibition (mCherry reporter) | Vaccinia virus mCherry reporter infection, fluorescence | Potency, µM (series often up to 36.5 µM), inactives show at the highest dose activity change, negative = inhibition, most hits filed as inhibitors | 310,000 compounds, 0.63% hits; calls by dose curve; tested in A549 cells; note: potency is the fitted concentration of half-maximal effect; nearly all actives have a fitted effect of over 35% in size
* marks the source's active call; other numbers are inactive results; i = inactive; ? = inconclusive; · = no result given; [ ] = another dose, or the depositor's remark. Unless noted, calls come from the whole dose curve; as a rule, active = well fitted curve in the direction sought with a large enough effect; inconclusive = small, poorly fitted or top-dose-only effect, or another doubt; inactive = no such curve, though single readings can be large; an effect the other way counts as inactive or inconclusive. % is set by controls: 0 for no effect and ±100 for the full control effect.

SMILES | HCMV inh | Giardia FBPA inh | HCV inh | VACV Venus inh | FMDV inh | VACV mCherry inh
CCCCN(CC)CCNC(=O)c1cc2c(C)nc3ccccc3c2o1 | ? | -2% | 6.3µM* | -1% | 0% | 13%
COc1ccc(C2C(Oc3ccccc3)C(=O)N2c2cc(C)ccc2C)cc1OC (stereo not given) | -9 | -1% | 2% | -11% | 14% | -9%
COc1ccc2sc(N(CCCN(C)C)C(=O)c3ccc(S(=O)(=O)N(C)Cc4ccccc4)cc3)nc2c1 | -36 | · | 10µM* | -27% | -24% | ?
CO[C@H]1[C@H](NC(=O)c2ccsc2)c2ccccc2C12CCN(Cc1cccc3ncccc13)CC2 | · | · | · | -4% | -17% | -13%
COc1ccc(NC(=O)Cn2c(=O)cnc3ccccc32)cc1S(=O)(=O)N1CCCCC1 | 13 | · | ? | -15% | -10% | -12%
CCCCn1c(N)c(N(CC)C(=O)c2cccc(OC)c2)c(=O)[nH]c1=O | -72* | -4% | 5% | -19% | -8% | -2%
COc1ccc(NC(=O)c2c(Nc3ccccc3)sc(C(=O)c3ccc(F)cc3)c2N)cc1 | -83* | 1% | 6.3µM* | ? | ? | ?
CC1CCN(C(=O)c2[nH]cnc2C(=O)NC2CCN(C(=O)OC(C)(C)C)CC2)CC1 | -2 | · | ? | -19% | -11% | -24%
CCOCCCNc1ncnc2c1[nH]c1ccccc12 | -62* | -1% | ? | ? | ? | ·
Cn1cc(CN2CCC(n3nccc3NC(=O)C3CCCC3)CC2)cn1 | 29 | · | · | -12% | -8% | i
CCN(CC)S(=O)(=O)c1cccc(C(=O)N/N=C/c2ccc([N+](=O)[O-])o2)c1 | -61* | -17% | ? | ? | ? | ?
CC(C(=O)Nc1ccc(S(=O)(=O)N2CCCC2)cc1)N1CCCC(C(N)=O)C1 (stereo not given) | -14 | · | ? | -5% | -12% | -14%
Cc1cc(NC(=O)c2cc(-c3ccc(Cl)cc3)on2)nn1Cc1ccc(Cl)cc1 | -37 | · | · | -27% | ? | i
Cc1cccc(CNC(=O)C(C)n2nc(C)c3c(C)n(-c4ccccc4)nc3c2=O)c1 (stereo not given) | -9 | · | 10µM* | -15% | -25% | -13%
O=S(=O)(c1ccccc1)c1nc(-c2ccc(F)cc2)oc1NCc1ccccc1 | -9 | · | · | -15% | 2% | -20%
CC1Sc2ccc(S(=O)(=O)N3CCC(C(=O)N(C)Cc4ccccc4)CC3)cc2NC1=O (stereo not given) | -64* | · | ? | -9% | -42% | -12%
CCOc1cccc(CNc2ccc(O)cc2)c1OCc1ccc(Cl)cc1 | ? | ? | 1% | 21% | ? | 24%
c1ccc(-c2oc3ncnc(NCCN4CCOCC4)c3c2-c2ccccc2)cc1 | ? | -12% | ? | -27% | · | -14%
Cc1ccc([N+](=O)[O-])c(Oc2ncnc3c2oc2ccccc23)c1 | 18 | · | · | -8% | 29% | -12%
CC(=O)N1CCc2cc(S(=O)(=O)NC(C(=O)Nc3nc(C)cs3)C(C)C)ccc21 (stereo not given) | -61* | -2% | 26% | -14% | -15% | -26%
CCOC(=O)c1c(C)oc2c1C(=O)c1ccccc1C2=O | -15 | ? | 5.6µM* | · | -21% | ·
O=S(=O)(Nc1ccc(-c2ccc3nncn3n2)cc1)c1cccs1 | -29 | · | 0% | -6% | -8% | i
O=C(CC[C@H]1O[C@@H](n2cnc3c(NC(=O)c4ccccc4)ncnc32)[C@H](O)[C@@H]1O)NCc1nc2ccccc2[nH]1 | 23 | · | · | 5% | -17% | 36%
CN(C)C=Nc1ccccc1C1C=NNC1=O (stereo not given) | · | -11% | · | · | · | ·
Cc1cc(C)cc(NC(=O)N2CCC(C(=O)c3ccc(F)cc3)CC2)c1 | -39 | -1% | ? | -6% | -19% | -5%
SMILES | HCMV inh | Giardia FBPA inh | HCV inh | VACV Venus inh | FMDV inh | VACV mCherry inh
Cn1cccc1/C=C1\SC(=Nc2ccc(O)cc2)NC1=O | -77* | 0% | ? | · | 36% | ·
Cc1ccc(S(=O)(=O)c2c(Nc3cc(F)ccc3F)sc(C(=O)c3ccc(F)cc3)c2N)cc1 | -65* | · | · | ? | ? | ?
Cc1ccc(/C=C2\SC(=S)N(CCCC(=O)Nc3ccccc3C(=O)O)C2=O)cc1 | ? | · | 1% | · | ? | ·
Cc1ccc(NC(=O)Cc2ccc(Cl)cc2)cc1S(=O)(=O)N1CCCCCC1 | -26 | · | 10µM* | · | ? | ·
CC1(C)CN(c2ccsc2C(=O)O)C1=O | 12 | 2% | 2% | -7% | -2% | -14%
Cc1cc(Cn2nc(-c3ccccc3)cc2C(=O)NCc2cccc(Br)c2)on1 | 41 | · | 5.6µM* | -19% | 5% | ?
COc1ccc(C(=O)/C=C/c2ccc(OC)c(O)c2)c(F)c1 | ? | -21% | 14µM* | -15% | 0% | -17%
CC(=O)c1ccc(OCC(O)CN2CCN(c3ccc(F)cc3)CC2)cc1 (stereo not given) | 1 | -19% | -4% | -2% | -24% | -24%
COC(=O)C1=CN(c2ccc(OC)cc2)C=C(C(=O)OC)C1c1ccc(C)c([N+](=O)[O-])c1 | -78* | -5% | ? | -19% | ? | -2%
COc1cccc(C(=O)NNC(=O)C(=O)N2CCCCC2)c1 | -67* | -2% | 11% | -13% | 11% | i
Cc1ccc(S(=O)(=O)N(C)C)cc1NC(=O)c1cc(C(C)(C)C)nn1Cc1ccccc1 | -25 | -16% | 5.6µM* | · | ? | ·
COc1cccc(Cn2cccc(NC(=O)Nc3ccccc3C)c2=O)c1 | -17 | -3% | 10µM* | · | ? | ·
CN(CC1COCCO1)C(=O)c1cnn(-c2ncc3c(n2)-c2ccccc2CCC3)c1C1CC1 (stereo not given) | · | · | · | -14% | 39% | -24%
CC(C)C[C@@H](CN1CCC[C@H]1CN1C(=O)C(=O)NC[C@@H]1Cc1ccccc1)N1C[C@H](Cc2ccc(O)cc2)N(CC2CCCCCC2)C(=O)C1=O | -103* | · | · | ? | -20% | ?
CC(=O)N1CCN(c2ccc(NC(=O)c3ccc(Cl)cc3)cc2)CC1 | -18 | 1% | 7% | · | 2% | ·
COc1ccc(/C=N/NC(=O)c2nn(-c3ccccc3)c(=O)c3c(N)scc23)cc1 | 13 | 2.5µM* | -20% | · | -18% | ·
Cc1ccc2[nH]c(C(=O)N3CCN(c4cccc(Cl)c4)CC3)cc2c1 | -8 | 7% | 13% | 5% | -9% | -21%
O=C(Nc1ccccc1)c1ccc2c(c1)CCN2S(=O)(=O)c1ccccc1 | 10 | · | ? | · | 7% | ·
COc1ccc(OCC(=O)Nc2ccc(-c3nc4cc(C)cc(C)c4o3)cc2)cc1 | 46 | · | · | -29% | 39% | 0%
